# Screening data (PubChem)
# Most compounds without a hit are left out; they make up all but 1.3% or so of the library.
# MEP2 TOR yeast: alters MEP2-GFP fluorescence in TOR pathway yeast screen. S. cerevisiae MEP2-GFP strain, flow cytometry GFP, 3 h; 100% = DMSO control level. GFP response vs DMSO, % at 10 µM. 330,000 tested, 0.51% active;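 active = GFP response versus DMSO above a set limit, roughly screen mean plus 3 SD, cut at about 180% in these data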;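 also: median GFP fluorescence of the barcode-gated MEP2-GFP cells per well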
# Efflux pump mplx: inhibitors of Candida antifungal efflux pumps expressed in yeast | inhibition, % at 10 µM | 330,000 tested, 0.44% active | AID 485275 | S. cerevisiae Candida pump triplex, Nile Red efflux;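 active = plate passing quality check with inhibition over a set limit, or well fluorescence over plate mean plus 4 SD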;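 also: Nile Red retained in pooled yeast measured as flow cytometry median fluorescence; 0% = buffer negative control and 100% = Enniatin B positive control; higher means more Nile Red kept so more efflux inhibition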
# RPL19A-GFP yeast: modulators of TOR pathway RPL19A-GFP in S. cerevisiae | S. cerevisiae RPL19A-GFP strain, flow cytometry, 3 h; hits give low values | AID 2025 | percent response vs DMSO, % at 10 µM | 330,000 tested, 0.3% active;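 active = percent response vs DMSO below 50%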;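 also: median channel GFP fluorescence of the barcoded RPL19A-GFP strain; ratio of sample median GFP to plate DMSO average so 100% = DMSO; lower means less RPL19A-GFP as with rapamycin TOR inhibition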
# AGP1 TOR yeast: alters AGP1-GFP fluorescence in TOR pathway yeast screen. S. cerevisiae AGP1-GFP multiplex flow cytometry, 3 h; GFP as percent of DMSO wells. GFP response vs DMSO, % at 10 µM. 320,000 tested, 0.02% active. AID 2066;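 active = GFP response relative to DMSO above a set limit, near screen average plus 3 SD, cut at about 150% in these data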;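 also: median GFP channel fluorescence of the gated AGP1 strain per well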
# CIT2 TOR yeast: modulators of TOR pathway CIT2-GFP in S. cerevisiae; S. cerevisiae CIT2-GFP strain, flow cytometry, 3 h; 100 means same as DMSO wells; GFP response vs DMSO, % at 10 µM; 320,000 tested, 0.065% active; AID 2029;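 active = GFP response relative to DMSO above a set limit, near the screen mean plus 3 SD, cut at about 150% in these data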;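 also: ratio of well median GFP fluorescence to mean of DMSO wells on the plate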
# LAP4 TOR yeast: alters LAP4-GFP fluorescence in TOR pathway yeast screen; S. cerevisiae LAP4-GFP multiplex, flow cytometry GFP, 3 h; median GFP as percent of DMSO wells; GFP response vs DMSO, % at 10 µM; 320,000 tested, 0.34% active;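 active = GFP response vs DMSO above a set limit, about the screen mean plus 3 SD, cut at about 150% in these data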
# LAP4-GFP pick2: second confirmation of modulators of TOR reporter LAP4-GFP in yeast; shares compounds with LAP4 TOR yeast; S. cerevisiae LAP4-GFP strain, flow cytometry GFP, 3 h; GFP response vs DMSO, % at 10 µM; 590 tested, 20% active;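 active = GFP signal as percent of the solvent control above about 150%, meaning raised reporter expression, limit read from the data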;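 also: ratio of well median GFP fluorescence to plate DMSO mean so 100% = DMSO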
# MEP2-GFP pick2: reconfirmed MEP2-GFP TOR pathway modulator in yeast; shares compounds with LAP4 TOR yeast; S. cerevisiae MEP2-GFP strain, flow cytometry GFP, 3 h; 590 tested, 10% active; GFP response vs DMSO, % at 10 µM;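 active = GFP signal above 150% of the solvent control wells, that is a rise of more than half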;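 also: median channel GFP fluorescence of all gated yeast cells per well; ratio of median GFP to plate DMSO average so 100% = DMSO level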
# RPL19A GFP CP2: second confirmation of modulators of TOR reporter RPL19A-GFP in yeast | AID 2623 | shares compounds with LAP4 TOR yeast | S. cerevisiae RPL19A-GFP strain, flow cytometry GFP, 3 h; hits give low values; 100% means same as DMSO wells | GFP response vs DMSO, % at 10 µM | 590 tested, 3% active;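 active = under 65% GFP response relative to DMSO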;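 also: median GFP channel fluorescence per well over the all cells gate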
# CIT2-GFP pick2: yeast CIT2-GFP TOR reporter modulation, second cherry pick. shares compounds with LAP4 TOR yeast. S. cerevisiae CIT2-GFP strain, flow cytometry GFP, 3 h; DMSO control wells read 100%. GFP response vs DMSO, % at 10 µM. 590 tested, 8% active. AID 2624;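 active = GFP response vs DMSO above about 150%, limit read from the data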;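 also: median green fluorescence per well over all gated yeast cells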
# AGP1-GFP pick2: second confirmation of modulators of TOR reporter AGP1-GFP in yeast; shares compounds with LAP4 TOR yeast; S. cerevisiae AGP1-GFP strain, flow cytometry GFP, 3 h; percent response vs DMSO, % at 10 µM; 590 tested, under 10 active; AID 2643;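 active = over 150 percent of DMSO response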;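 also: median GFP channel fluorescence over all cells without mother daughter split; sample median GFP divided by mean DMSO control so 100% equals DMSO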
# Yeast autofluor: compound is autofluorescent in yeast s288c cells | shares compounds with LAP4 TOR yeast | S. cerevisiae s288c, 520 nm autofluorescence, flow cytometry, 3 h; hits give high values; zero means same as solvent-only cells | fluorescence change (kMESF span) at 33 µM | 610 tested, under 10 active | AID 2757;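 active = fluorescence span over the dose series, or activity score, above about 33, limit read from the data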
# Yeast autofl DR: yeast s288c autofluorescence artifact in dose response; shares compounds with LAP4 TOR yeast; S. cerevisiae s288c parental, compound autofluorescence, flow cytometry, 3 h; fluorescence change (span) at 33 µM; 110 tested, under 10 active; AID 488829;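 active = fluorescence change span, or the activity score built from it, above 25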
# TORC1 bypass: wildtype yeast growth loss with TORC1 bypass cells unaffected | 120 tested, under 10 active | S. cerevisiae BY4741 spot growth rating, 48-72 h; hits give low values | shares compounds with LAP4 TOR yeast | growth rating (0-3) at 30 µM;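 active = growth rating at most 1 for wild type yeast while the TORC1 bypass strain still grows fully, rated 3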
# * marks the source's active call; other numbers are inactive results; ? = inconclusive; nt = not tested or not shown; + = active, no number.
SMILES,MEP2 TOR yeast,Efflux pump mplx,RPL19A-GFP yeast,AGP1 TOR yeast,CIT2 TOR yeast,LAP4 TOR yeast,LAP4-GFP pick2,MEP2-GFP pick2,RPL19A GFP CP2,CIT2-GFP pick2,AGP1-GFP pick2,Yeast autofluor,others
CC(C)(C)c1ccc(C(=O)Nc2ccccc2NC(=O)c2ccco2)cc1,94,0,93,96,95,88,nt,nt,nt,nt,nt,nt,
Cc1c(NC(=O)C(C)Sc2n[nH]c(N)n2)c(=O)n(-c2ccccc2)n1C (stereo not given),648*,0,57,149,170*,196*,97,105,101,109,102,nt,
Cc1ccsc1C(=O)NNC(=O)COc1ccccc1Cl,98,0,98,96,97,107,nt,nt,nt,nt,nt,nt,
CCOC(=O)N1CCc2c(sc(NC(=O)c3ccc(Cl)s3)c2C(N)=O)C1,91,0,86,87,77,183*,125,96,99,113,96,nt,
CCC(=O)c1ccc(CCCCCC(=O)O)s1,98,0,111,108,110,114,nt,nt,nt,nt,nt,nt,
Fc1cccc(Nc2ncnc3c2cnn3-c2ccccc2)c1,99,0,91,93,69,157*,133,103,87,86,88,0,
CCCc1cc(NCc2ccccn2)n2nc(C)c(-c3ccccc3)c2n1,99,0,90,70,67,158*,nt,nt,nt,nt,nt,2,
COc1ccc(Nc2nc(CN3CCOCC3)nc3sc4c(c23)CCC(C)C4)cc1OC (stereo not given),100,0,100,95,97,96,nt,nt,nt,nt,nt,nt,
CCC(C)Nc1nc(N)c([N+](=O)[O-])c(Nc2ccccc2OC)n1 (stereo not given),94,0,96,94,95,115,nt,nt,nt,nt,nt,nt,
O=C(N/N=C/c1cc(Cl)cc([N+](=O)[O-])c1O)c1cc(-c2ccccn2)nc2ccccc12,95,0,101,104,108,105,nt,nt,nt,nt,nt,nt,
COc1cccc(CC(NC(C)=O)C(=O)NC2CCN(c3nnnn3-c3ccccc3)CC2)c1 (stereo not given),102,0,100,108,109,98,nt,nt,nt,nt,nt,nt,
Cc1c(NC(=O)Cn2cc([N+](=O)[O-])cn2)c(=O)n(-c2ccccc2)n1C,90,0,93,89,93,89,nt,nt,nt,nt,nt,nt,
O=C(/C=C/c1ccccc1)c1cc(Br)ccc(=O)c1O,85,0,92,80,88,118,145,154*,72,163*,87,23,
COc1ccc(C2=NN(C(=O)c3ccccc3)C(c3ccc(OC)c(OC)c3)C2)c(OC(C)=O)c1 (stereo not given),+,0,95,83,113,101,102,105,100,104,99,nt,
CCN1CCN(C(=O)c2ccc(C)c(S(=O)(=O)Nc3cccc(C)c3)c2)CC1,114,0,99,111,166*,103,100,105,99,104,104,nt,
O=C1C=CC(=O)N1c1ccc(O)cc1,85,0,90,94,92,185*,nt,nt,nt,nt,nt,3,
NS(=O)(=O)c1ccc(N2N=C(c3ccccc3)CC2c2ccccc2Br)cc1 (stereo not given),nt,1,nt,nt,nt,nt,nt,nt,nt,nt,nt,nt,
CSc1ncc(C(=O)Nc2cc(C)ccc2C)c(C)n1,?,0,?,107,?,?,nt,nt,nt,nt,nt,nt,
O=[N+]([O-])c1cc(CN2CCN(c3ccccc3)CC2)c(O)c2ncccc12,99,0,77,75,nt,153*,nt,nt,nt,nt,nt,1.1,
Cc1ccc(S(=O)(=O)N2CCC(C(=O)OCC(=O)N(CC(C)C)C3CCS(=O)(=O)C3)CC2)cc1C (stereo not given),93,0,98,96,98,88,nt,nt,nt,nt,nt,nt,
CCOC(=O)c1c(C)[nH]c(C)c1S(=O)(=O)N(C)CC(=O)NCc1cccc(Br)c1,877*,0,60,27,88,114,98,102,101,103,101,nt,
COc1ccc(N/N=C(\C#N)C(N)=O)cc1,123,0,92,110,147,165*,nt,nt,nt,nt,nt,7.8,
Cc1ccc(S(=O)(=O)c2ncccc2[N+](=O)[O-])cc1,104,1,88,101,99,199*,nt,nt,nt,nt,nt,0.3,Yeast autofl DR=0.16;TORC1 bypass=3
CN(CC(=O)NC1CCCCC1)S(=O)(=O)c1ccc2c(c1)c(=O)n(C)c(=O)n2C,102,0,102,102,102,94,nt,nt,nt,nt,nt,nt,
Cc1ccc(NC(=O)c2ccccc2OCC(=O)Nc2ccccc2F)cc1S(=O)(=O)N(C)C,95,0,98,105,92,96,nt,nt,nt,nt,nt,nt,
SMILES,MEP2 TOR yeast,Efflux pump mplx,RPL19A-GFP yeast,AGP1 TOR yeast,CIT2 TOR yeast,LAP4 TOR yeast,LAP4-GFP pick2,MEP2-GFP pick2,RPL19A GFP CP2,CIT2-GFP pick2,AGP1-GFP pick2,Yeast autofluor,others
OCCC1CN(Cc2nc3ccccc3s2)CCN1C1CCCC1 (stereo not given),106,0,101,102,102,102,nt,nt,nt,nt,nt,nt,
CCOC(=O)CCC(NC(=O)c1ccc(NCN2C(=O)CCC2=O)cc1)C(=O)OCC (stereo not given),99,0,102,103,101,100,nt,nt,nt,nt,nt,nt,
Cc1nn(-c2ccccc2[N+](=O)[O-])c(=O)c2ccccc12,107,0,60,22,76,109,97,93,99,105,99,nt,
O=C(Cn1ccccc1=S)c1ccc(Cl)c(Cl)c1,107,0,96,98,89,105,nt,nt,nt,nt,nt,nt,
C[C@]12C=C[C@H](O)CC1=CCC1C2CC[C@@]2(C)C1CCC21OCCO1 (stereo not given in full),103,0,71,110,84,197*,107,102,95,94,90,nt,
COCCNC(=O)CC(=O)N/N=C/c1cccc(C(=O)OC)c1,97,0,94,102,98,102,nt,nt,nt,nt,nt,nt,
